Reference: PubChem BioAssay
Calls of active or inactive are those of the source.

How the values were obtained:
[1] = test system: Plasmodium falciparum Sir2 (PF13_0152, Sir2A); test: Plasmodium falciparum Sir2A binding compounds – biochemical, small-molecule microarray, 635 nm fluorescence, primary screen (AID 1098); details: fluorescence 635 nm, higher = more signal;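 also: score merges spot fluorescence intensity with its signal-to-noise ratio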
[2] = probe aDKK1 binding to arrayed compounds – biochemical, biotinylated probe, 635/667 nm fluorescence, primary screen (AID 1099); details: small-molecule microarray, higher = more signal;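 also: score merges 667nm spot fluorescence with signal to noise across triplicate slides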
[3] = probe aCHRDL2 binding to arrayed compounds – biochemical, biotinylated probe, 635/667 nm fluorescence, primary screen (AID 1100); details: small-molecule microarray, higher = more signal
[4] = change in splice reporter luminescence, either direction, cell-based, HEK293, spliceosome inhibition project, primary screen (AID 1101); details: HEK293 splicing luciferase reporter, 24 h, higher = more signal, called active from +8 up or from −8 down;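 also: HEK293 cells carrying a splicing-competent luciferase reporter gene; test concentration not given here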
[5] = molecular target: Fibroblast growth factor 10 (Homo sapiens) (UniProt O15520); test: compounds binding fibroblast growth factor 10 – biochemical, small-molecule microarray, 635 nm fluorescence, primary screen (AID 1102); details: FGF10 binding, fluorescence 635 nm, higher = more signal
[6] = test system: glycogen synthase kinase-3 (GSK3A per assay name; protocol says GSK3B); test: compounds binding glycogen synthase kinase-3 – biochemical, small-molecule microarray, 635 nm fluorescence, GSK3A, primary screen (AID 1103); details: fluorescence 635 nm, higher = more signal; also: the record names both GSK3A and GSK3B
[7] = molecular target: Epidermal growth factor receptor (Homo sapiens) (UniProt P00533); test: compounds binding epidermal growth factor receptor – biochemical, small-molecule microarray, 635 nm fluorescence, primary screen (AID 1104); details: EGFR binding, higher = more signal;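 also: score merges 667 nm emission intensity with spot signal to noise over triplicate slides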
[8] = molecular target: Follistatin-related protein 3 (Homo sapiens) (UniProt O95633); test: compounds binding follistatin-related protein 3 – biochemical, small-molecule microarray, 635 nm fluorescence, primary screen (AID 1105); details: FSTL3 binding, higher = more signal;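 also: score merges emission near 667 nm and signal to noise per printed spot across three slides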
[9] = molecular target: Dickkopf-related protein 1 (Homo sapiens) (UniProt O94907); test: small molecules binding DKK1 protein – biochemical, small-molecule microarray, 635 nm fluorescence scan, primary screen (AID 1106); details: higher = more signal;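 also: score merges emission near 667 nm with signal to noise over three replicate slides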
[10] = test system: Inhibin beta A chain (activin A); test: small molecules binding activin A – biochemical, small-molecule microarray, 635 nm fluorescence scan, primary screen (AID 1107); details: INHBA, higher = more signal;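 also: mouse activin A protein probed at 4.33 µg/mL on printed slides; score merges bound-protein fluorescence near 667 nm with spot signal-to-noise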
[11] = test system: Human papillomavirus type 1a protein E7 (residues 44-93); test: small molecules binding HPV E7 44-93 – biochemical, small-molecule microarray, residues 44-93, 635 nm fluorescence, primary screen (AID 1108); details: fluorescence 635 nm, higher = more signal;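 also: E7 fragment applied at 1 µg/mL in TBST for 1 h at 4 C; score combines spot fluorescence with its signal to noise ratio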
[12] = hepatitis C replication reporter changes, two-sided – Huh7 cells, luciferase reporter, HCV replication inhibitor project, primary screen (AID 1109); details: Huh7 HCV replicon luciferase reporter, 48 h; higher = more signal;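 also: huh7 hepatoma cells harbouring a luciferase neomycin HCV replicon reporter; luciferase luminescence as measure of HCV replicon replication; test concentration not given here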
[13] = molecular target: Left-right determination factor 2 (Homo sapiens) (UniProt O00292); test: small molecules binding LEFTY2 protein – biochemical, small-molecule microarray, 635 nm fluorescence scan, primary screen (AID 1110); details: higher = more signal
[14] = molecular target: Calmodulin-1 (Homo sapiens) (UniProt P0DP23); test: small molecules binding calmodulin-1 with EGTA – biochemical, small-molecule microarray, Cy5-labelled CALM1, profiling panel (AID 1111); details: Cy5-CALM1 binding fluorescence, higher = more signal;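 also: labelled calmodulin applied in Tris saline Tween buffer holding calcium plus EGTA and DTT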
[15] = molecular target: Calmodulin-1 (Homo sapiens) (UniProt P0DP23); test: small molecules binding Ca-loaded calmodulin-1 – biochemical, small-molecule microarray, Cy5-labelled CALM1, plus calcium, artefact control for SMM control-protein annotation, profiling panel (AID 1112); details: Cy5-CALM1 binding fluorescence, higher = more signal;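 also: score merges spot fluorescence with signal to noise from triplicate slides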
[16] = probe aWnt5a binding to arrayed compounds – biochemical, biotinylated probe, 635/667 nm fluorescence, primary screen (AID 1113); details: small-molecule microarray, higher = more signal;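 also: score merges 667 nm fluorescence intensity with signal-to-noise per printed feature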
[17] = probe aShh binding to arrayed compounds – biochemical, biotinylated probe, 635/667 nm fluorescence, primary screen (AID 1114); details: small-molecule microarray, higher = more signal;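 also: probe is biotin-labelled aShh protein from a stem cell growth factor screen; measures binding of labelled protein to compounds printed on the slide; score merges feature fluorescence at 667 nm with signal-to-noise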
[18] = probe aNog binding to arrayed compounds – biochemical, biotinylated probe, 635/667 nm fluorescence, primary screen (AID 1115); details: small-molecule microarray, higher = more signal;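 also: probe is biotinylated aNog protein used at 0.15 µg/mL for 1 h at 4 C; z-score combines 667 nm fluorescence of each spot with its signal to noise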
[19] = molecular target: Torsin-1A-interacting protein 1 (Homo sapiens) (UniProt Q5JTV8); test: compound microarray binding of lysate hLAP1 – cell lysate, small-molecule microarray, COS7 lysate, 635/667 nm fluorescence, primary screen (AID 1116); details: 635 nm fluorescence, higher = more signal
[20] = molecular target: Alpha-bungarotoxin (Bungarus multicinctus) (UniProt P60615); test: compounds binding labelled alpha-BTX control protein – biochemical, small-molecule microarray, Alexa647 label, 635/667 nm fluorescence, artefact control for SMM control protein annotation, profiling panel (AID 1117); details: alpha-BTX-A647 binding fluorescence, higher = more signal
Sequence of Alpha-bungarotoxin (Bungarus multicinctus) (P60615 whole entry, looked up): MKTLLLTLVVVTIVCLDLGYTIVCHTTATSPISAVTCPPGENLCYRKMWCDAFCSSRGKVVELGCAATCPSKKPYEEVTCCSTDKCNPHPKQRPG

Sequence of Torsin-1A-interacting protein 1 (Homo sapiens) (Q5JTV8 whole entry, looked up): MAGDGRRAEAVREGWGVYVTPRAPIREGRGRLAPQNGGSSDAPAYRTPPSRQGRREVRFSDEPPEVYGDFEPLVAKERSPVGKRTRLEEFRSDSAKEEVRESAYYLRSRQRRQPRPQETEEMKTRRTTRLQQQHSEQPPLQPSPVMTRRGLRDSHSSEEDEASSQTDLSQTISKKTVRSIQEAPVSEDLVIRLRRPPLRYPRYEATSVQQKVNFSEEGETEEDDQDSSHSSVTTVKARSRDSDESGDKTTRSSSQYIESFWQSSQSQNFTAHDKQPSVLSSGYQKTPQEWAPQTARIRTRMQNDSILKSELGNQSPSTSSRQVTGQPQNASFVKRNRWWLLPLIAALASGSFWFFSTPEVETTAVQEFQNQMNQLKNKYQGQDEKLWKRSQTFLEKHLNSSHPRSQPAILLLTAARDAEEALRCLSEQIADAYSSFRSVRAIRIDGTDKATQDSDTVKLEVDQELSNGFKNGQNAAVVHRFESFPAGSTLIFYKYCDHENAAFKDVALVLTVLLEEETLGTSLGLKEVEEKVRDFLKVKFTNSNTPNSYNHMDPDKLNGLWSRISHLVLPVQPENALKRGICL
Sequence of Follistatin-related protein 3 (Homo sapiens) (O95633 whole entry, looked up): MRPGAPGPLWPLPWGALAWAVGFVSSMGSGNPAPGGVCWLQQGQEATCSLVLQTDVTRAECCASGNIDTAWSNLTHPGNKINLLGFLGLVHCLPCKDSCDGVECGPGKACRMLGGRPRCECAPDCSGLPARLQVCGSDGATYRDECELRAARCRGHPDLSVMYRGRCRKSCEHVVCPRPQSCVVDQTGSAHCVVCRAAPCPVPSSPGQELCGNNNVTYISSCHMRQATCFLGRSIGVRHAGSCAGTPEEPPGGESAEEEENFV
Sequence of Epidermal growth factor receptor (Homo sapiens) (P00533 whole entry, looked up): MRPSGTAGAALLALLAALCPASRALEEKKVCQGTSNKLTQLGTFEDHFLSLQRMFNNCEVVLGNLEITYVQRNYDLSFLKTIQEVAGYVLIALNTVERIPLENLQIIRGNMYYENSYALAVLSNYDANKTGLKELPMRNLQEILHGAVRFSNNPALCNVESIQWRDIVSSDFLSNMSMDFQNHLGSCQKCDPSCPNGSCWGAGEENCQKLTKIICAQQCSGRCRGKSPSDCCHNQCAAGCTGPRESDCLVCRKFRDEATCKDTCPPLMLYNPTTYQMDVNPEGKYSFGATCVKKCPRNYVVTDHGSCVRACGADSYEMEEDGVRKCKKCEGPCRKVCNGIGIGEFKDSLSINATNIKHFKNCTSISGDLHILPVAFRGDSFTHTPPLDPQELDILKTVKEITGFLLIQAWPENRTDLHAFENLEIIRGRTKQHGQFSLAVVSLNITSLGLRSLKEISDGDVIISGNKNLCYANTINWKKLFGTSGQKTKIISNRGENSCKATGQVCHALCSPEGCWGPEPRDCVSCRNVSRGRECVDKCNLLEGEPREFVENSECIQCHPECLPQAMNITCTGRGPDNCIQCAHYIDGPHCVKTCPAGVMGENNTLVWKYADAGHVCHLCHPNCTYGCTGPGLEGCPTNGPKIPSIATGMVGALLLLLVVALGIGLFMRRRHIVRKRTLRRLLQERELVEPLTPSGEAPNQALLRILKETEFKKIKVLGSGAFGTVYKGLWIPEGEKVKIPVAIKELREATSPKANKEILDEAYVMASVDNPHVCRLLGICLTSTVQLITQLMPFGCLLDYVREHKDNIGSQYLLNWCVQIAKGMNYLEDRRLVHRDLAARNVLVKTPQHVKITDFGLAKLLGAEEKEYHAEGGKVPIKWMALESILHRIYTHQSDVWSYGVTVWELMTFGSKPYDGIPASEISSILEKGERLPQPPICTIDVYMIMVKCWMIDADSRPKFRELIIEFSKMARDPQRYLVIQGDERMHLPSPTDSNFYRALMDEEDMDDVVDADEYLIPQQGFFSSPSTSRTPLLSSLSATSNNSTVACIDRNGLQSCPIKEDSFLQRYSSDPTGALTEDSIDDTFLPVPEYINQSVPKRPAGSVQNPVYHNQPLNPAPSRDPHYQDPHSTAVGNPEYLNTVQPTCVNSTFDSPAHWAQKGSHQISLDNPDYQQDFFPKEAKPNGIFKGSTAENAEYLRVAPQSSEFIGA
Sequence of Left-right determination factor 2 (Homo sapiens) (O00292 whole entry, looked up): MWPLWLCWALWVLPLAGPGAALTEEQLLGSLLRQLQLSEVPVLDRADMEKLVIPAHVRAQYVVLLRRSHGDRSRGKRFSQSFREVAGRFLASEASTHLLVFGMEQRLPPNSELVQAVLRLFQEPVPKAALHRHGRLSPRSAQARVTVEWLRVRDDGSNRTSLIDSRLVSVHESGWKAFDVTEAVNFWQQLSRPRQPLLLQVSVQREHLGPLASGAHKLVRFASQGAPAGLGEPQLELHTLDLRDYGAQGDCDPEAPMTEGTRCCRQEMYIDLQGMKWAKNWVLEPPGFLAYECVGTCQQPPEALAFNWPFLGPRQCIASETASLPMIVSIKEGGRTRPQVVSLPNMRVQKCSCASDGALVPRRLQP
Sequence of Fibroblast growth factor 10 (Homo sapiens) (O15520 whole entry, looked up): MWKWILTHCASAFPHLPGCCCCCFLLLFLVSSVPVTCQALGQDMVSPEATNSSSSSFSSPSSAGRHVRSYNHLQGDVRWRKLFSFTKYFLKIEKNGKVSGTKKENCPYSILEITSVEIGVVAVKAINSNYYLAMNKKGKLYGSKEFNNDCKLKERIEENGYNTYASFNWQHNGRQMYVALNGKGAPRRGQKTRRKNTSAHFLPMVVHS
Sequence of Dickkopf-related protein 1 (Homo sapiens) (O94907 whole entry, looked up): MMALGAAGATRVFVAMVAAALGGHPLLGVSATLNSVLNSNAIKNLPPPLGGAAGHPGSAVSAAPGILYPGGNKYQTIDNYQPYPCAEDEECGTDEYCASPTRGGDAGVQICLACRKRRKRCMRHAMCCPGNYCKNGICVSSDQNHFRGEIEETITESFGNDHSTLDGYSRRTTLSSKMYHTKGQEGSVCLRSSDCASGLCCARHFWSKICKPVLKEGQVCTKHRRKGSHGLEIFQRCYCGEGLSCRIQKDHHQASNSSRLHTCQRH

| SMILES | composite z-score [1] | composite z-score [2] | composite z-score [3] | z-score [4] | composite z-score [5] | composite z-score [6] | composite z-score [7] | composite z-score [8] | composite z-score [9] | composite z-score [10] | composite z-score [11] | z-score [12] | composite z-score [13] | composite z-score [14] | composite z-score [15] | composite z-score [16] | composite z-score [17] | composite z-score [18] | composite z-score [19] | composite z-score [20] |
| --- | --- | --- | --- | --- | --- | --- | --- | --- | --- | --- | --- | --- | --- | --- | --- | --- | --- | --- | --- | --- |
| C=CCC(OC(C)=O)[C@@H]1[C@@H](N(Cc2ccc(-c3ccccc3)cc2)C(=O)c2cccc3ccccc23)c2cc(OCCCO)ccc2N1C(=O)c1ccc(-c2ccccc2)cc1 (stereo not given in full) | -0.333 | 0.4 | 0.672 | -1.05 (inactive) | 0.164 | 0.366 | -0.192 | 0.269 | -0.111 | 1.09 | 0.431 | -0.133 | -0.351 | 0.468 | 0.553 | -0.187 | -0.0793 | -0.443 | 0.951 | 0.445 |
| O=C(c1ccccc1)N1Cc2ccccc2C[C@@]2(COC(c3ccc(OCCCO)cc3)=N2)C1=O | 1.5 | 0.298 | 0.657 | 0.372 (inactive) | 1.1 | 1.29 | 0.0545 | 0.796 | 0.146 | 0.7 | 1.4 | -1.25 | 0.252 | 1.32 | 0.566 | -0.0512 | 0.184 | -0.486 | 1.31 | 1.83 |
| CC1CC/C=C\[C@H]2OC34C=CCN(C(C)(C)C)C(=O)[C@H]3N(C(C)CO)C(=O)[C@@H]4C2C(=O)O1 (stereo not given in full) | -1.24 | -0.366 | -0.266 | 1.11 (inactive) | -0.443 | -0.948 | -0.698 | -0.268 | -0.007 | 1.28 | -0.864 | -1.4 | -0.442 | -1.19 | -1.23 | -0.124 | -0.0011 | -0.219 | -0.23 | -0.942 |
| Cc1ccc([C@@H]2C[C@@H](Sc3ccccc3)[C@H](C(=O)O)CN2S(=O)(=O)c2ccc(C)cc2)cc1 | 1.31 | 0.055 | 0.874 | -0.521 (inactive) | 1.37 | 1.34 | 0.271 | 0.968 | -0.0594 | 0.289 | 1.47 | -0.733 | 0.0973 | 1.66 | 0.481 | 0.0219 | 0.408 | 1.55 | 1.17 | 1.69 |
| C=CC(=C)[C@H]1Oc2ccccc2S(=O)(=O)N2CCC[C@@H]12 | -0.0608 | -0.144 | -0.0159 | -0.629 (inactive) | -0.249 | -0.486 | 0.0976 | -0.0111 | 0.317 | 1.07 | -1.24 | -3.25 | 0.0569 | -0.523 | -0.536 | -0.138 | -0.0211 | -0.353 | -0.448 | 0.279 |
| CC[C@@H]1C=C(C(=O)O)[C@H](c2ccc(Br)cc2)N1S(=O)(=O)c1ccc(C)cc1 | 0.118 | 0.495 | 0.882 | 1.28 (inactive) | 0.102 | 0.268 | 0.444 | 0.563 | -0.235 | 1.11 | 0.618 | -0.832 | -0.124 | 1.17 | 0.244 | -0.154 | -0.0769 | 0.581 | 0.532 | 0.535 |
| CCCC[C@@H]1C[C@H]1[C@@H](NC(=O)c1ccco1)c1ccc(-c2ccccc2)cc1 | -0.338 | 0.189 | 0.272 | -1.61 (inactive) | 0.222 | 0.118 | -0.0501 | -0.0483 | -0.426 | 0.39 | 0.114 | -0.971 | 0.0023 | -0.179 | 0.0765 | 0.0916 | 0.104 | 0.376 | 0.425 | 0.0932 |
| CC(=O)n1cc(C(O)C2C=CC3C(=O)N(c4ccccc4)C(=O)C3N2Nc2ccc([N+](=O)[O-])cc2)c2ccccc21 (stereo not given) | 0.894 | 0.929 | 1.38 | 0.138 (inactive) | -0.0673 | 1.28 | -0.142 | 0.38 | -0.113 | 0.783 | 0.275 | -0.0176 | -0.712 | 1.73 | 0.571 | -0.0459 | -0.0243 | 0.576 | 1.87 | 1.7 |
| C=C(/C(=C/C[C@H](OC(C)=O)c1ccc(CO)o1)c1cc(C(=O)OC)ccc1OC)C(C)C | -0.415 | -0.0153 | -0.0899 | -0.0448 (inactive) | 0.505 | -0.196 | -0.455 | 0.397 | 0.0625 | 0.463 | -0.3 | -2.22 | -0.183 | -0.0278 | -0.061 | -0.0506 | 0.318 | 0.168 | 0.0916 | -0.829 |
| Cc1nc2cc(Br)ccc2c(=O)o1 | -0.319 | -0.0717 | -0.267 | 0.502 (inactive) | 0.543 | 0.778 | 0.427 | 0.846 | 0.436 | 0.435 | 0.686 | -0.569 | 0.4 | 0.66 | 0.202 | -0.198 | -0.481 | -0.483 | 0.197 | 0.206 |
| C[C@@]1([C@@H](NC(=O)c2ccc(-c3ccccc3)cc2)c2ccc(Cl)cc2)C[C@H]1C1CCCCC1 | 0.78 | 1.13 | 1.07 | -1.82 (inactive) | 0.575 | 0.787 | 0.0292 | 0.313 | -0.131 | 0.387 | 1.34 | -1.18 | 0.279 | 1.42 | 1.2 | 0.0879 | 0.603 | 1.03 | 0.667 | 1.17 |
| O=C1N(Cc2ccccc2)c2ccccc2[C@@H]2OC(c3ccc(OCCCO)cc3)=N[C@]12CCS(=O)(=O)c1ccccc1 | 0.833 | 0.562 | 0.78 | 1.2 (inactive) | 0.17 | 0.251 | -0.24 | 0.0891 | 0.0435 | 1.07 | 1.38 | -1.38 | 0.274 | 1.61 | 0.246 | 0.0279 | -0.0575 | -0.807 | 0.655 | 1.48 |
